From PubChem BioAssay (Tox21)
Where “and” joins values, the source holds several entries; their conditions need not be identical. Equal values may be shown once. Records with an inconclusive call do not appear. Calls of active or inactive are those of the source. Unless noted, the call rests on the fitted dose curve; in most records, active means well fitted curve in the direction sought with a large enough effect in the repeat runs; inconclusive means weak or mixed curves; inactive means no such curve, though single readings can be large; an effect the other way counts as inactive or inconclusive.

Assays:
[1] = qHTS assay to identify small molecule agonists of the hypoxia (HIF-1) signaling pathway - cell viability counter screen (AID 1224844; calls by dose curve; further: nearly all actives have a fitted effect of over 50% in size; further: potency means the concentration at half of the fitted maximal effect)
Summary of the method: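 Tox21 10K compounds were added to HRE-bla ME-180 cells (0.5% dialyzed FBS) and incubated 17 hrs at 37C; ATP-based CellTiter-Glo luminescence then reported cell viability in the same wells.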

[2] = qHTS RealTime-Glo MT Cell Viability Assay in HepG2 cells - 24 hour (AID 1224867); further: nearly all actives have a fitted effect of over 50% in size; further: potency means the concentration at half of the fitted maximal effect
Summary of the method: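 HepG2 cells were seeded at 600 cells/well together with NanoLuc luciferase and a cell-permeant prosubstrate, preincubated 5 h at 37 C/5% CO2, then pin-dosed with compounds in DMSO. Nonlytic luminescence from viable cells was read at each time point.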

[3] = qHTS RealTime-Glo MT Cell Viability Assay in HEK293 cells - 32 hour (AID 1224868); further: nearly all actives have a fitted effect of over 50% in size; further: potency means the concentration at half of the fitted maximal effect
Summary of the method: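 HEK293 cells were seeded at 600 cells/well together with NanoLuc luciferase and cell-permeant prosubstrate, preincubated 5 h at 37 C/5% CO2, then given compound in DMSO by pintool. Luminescence from viable-cell prosubstrate reduction was read repeatedly over 40 h.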

[4] = qHTS assay to identify small molecule agonists of H2AX (AID 1224845; active means well fitted activation curve with a large enough effect in the signal ratio in the repeat runs, not every such curve was filed as active; the % refers to the signal ratio)
Summary of the method: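 Wild-type CHO-K1 cells plated overnight, then exposed 3 hr at 37C to compounds at 15 concentrations (0.76% DMSO). Lysed, then HTRF anti-pH2AX(S139)-cryptate/anti-H2AX-d2 detection after 24 hr at room temperature; emissions 665 and 620 nm.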

[5] = qHTS assay to identify small molecule agonists of the hypoxia (HIF-1) signaling pathway (AID 1224846; active means well fitted activation curve with a large enough effect in the signal ratio in the repeat runs, not every such curve was filed as active; the % refers to the signal ratio)
Summary of the method: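 Steps: seed ME-180 HRE-bla cells (2,000/well, 0.5% dialyzed FBS); incubate 5 hrs at 37C; pin-transfer compounds or DMSO; incubate 17 hrs; add LiveBLAzer B/G substrate CCF4-AM; measure reporter activation by FRET.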

[6] = qHTS assay to identify small molecule agonists of H2AX - cell viability counter screen (AID 1224847; calls by dose curve; further: nearly all actives have a fitted effect of over 30% in size; further: potency means the concentration at half of the fitted maximal effect)
Summary of the method: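 Compounds tested at 15 concentrations were incubated 3 hr at 37C with wild-type CHO-K1 cells; cellular ATP-based luminescence (CellTiter-Glo) indicated viability.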

[7] = qHTS assay to identify small molecule antagonists of the estrogen related receptor (ERR) signaling pathway from Tox21 library (AID 1224848); further: nearly all actives have a fitted effect of over 50% in size; further: potency means the concentration at half of the fitted maximal effect
Summary of the method: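 Screening used an ERR reporter line supplied by NTP, exposed for 18 h at 37 C to library compounds delivered in DMSO. Signal was luciferase luminescence developed with ONE-Glo at room temperature for 30 min.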

[8] = qHTS assay to identify small molecule agonists of the estrogen related receptor (ERR) signaling pathway from Tox21 library (AID 1224849; calls by dose curve; further: nearly all actives have a fitted effect of over 15% in size); settings: ERR reporter cell line, ONE-Glo luciferase, 18 h; at 92.4 µM (top of the series) unless noted
Summary of the method: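 Agonist signal is luciferase luminescence from an ERR reporter cell line treated 18 h at 37 C with DMSO-dissolved compounds, read 30 min after ONE-Glo addition at room temperature.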

[9] = A CellTox Green Cytotoxicity Assay to monitor cytotoxicity in HEK293 cells - 0 hour (AID 1224869); further: nearly all actives have a fitted effect of over 50% in size
Summary of the method: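 Cytotoxicity was tracked continuously in HEK293 cells by a DNA-binding dye excluded from viable cells. Compounds were transferred in DMSO 5 h after seeding; fluorescence was recorded at intervals up to 40 h.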

[10] = qHTS RealTime-Glo MT Cell Viability Assay in HepG2 cells - 40 hour (AID 1224870); further: nearly all actives have a fitted effect of over 50% in size; further: potency means the concentration at half of the fitted maximal effect
Summary of the method: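 HepG2 cells mixed with RealTime-Glo MT reagents (NanoLuc plus cell-permeant prosubstrate) were seeded at 600 cells/well, incubated 5 h at 37 C/5% CO2, then pinned with compounds in DMSO; nonlytic luminescence tracked viability during 40 h treatment.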
On the % scale 0 is the no-effect control and ±100 the full control effect.

CCCCC/C=C\C/C=C\C/C=C\C/C=C\CCCC(=O)NCC(=O)O
inactive: Potency [1] | Potency [2] | Potency [3]

BrCC(Br)(Br)Br
active: Potency [3] 45.3 µM
inactive: Potency [4] | Potency [5] | Potency [6] | Potency [7] | activity change, positive = activation [8] 15.6% | Potency [2] | Potency [9]

O=C1C(Cl)=C(Cl)C(=O)C(Cl)=C1Cl
active: Potency [1] 54.8 µM and 38.9 µM | Potency [7] 24.3 µM
inactive: Potency [6] | activity change, positive = activation [8] -23.7% and -49% | Potency [9]

O=C(N[C@@H]1N=C(c2ccccc2F)c2cccc3c2N(CC3)C1=O)c1cc2ccccc2[nH]1
inactive: Potency [1] | Potency [6] | Potency [3]

COc1cnc(OC)n2nc(NS(=O)(=O)c3c(OCC(F)F)cccc3C(F)(F)F)nc12
inactive: Potency [4] | Potency [5] | Potency [6] | Potency [7] | Potency [2] | Potency [9] | Potency [10]

C=CC(=O)[O][Sn]([CH2]CCC)([CH2]CCC)[CH2]CCC
active: Potency [1] 0.977 µM | Potency [6] 1.42 µM | Potency [7] 1.37 µM | Potency [2] 0.436 µM | Potency [3] 0.389 µM | Potency [10] 0.389 µM
inactive: Potency [9]

CCC(OC(C)=O)C(CC(C)NC)(c1ccccc1)c1ccccc1 (centres undefined)
inactive: Potency [4] | Potency [5] | activity change, positive = activation [8] -58.4% | Potency [9]
active: Potency [6] 128 µM | Potency [7] 69.2 µM | Potency [2] 62.2 µM | Potency [3] 55.4 µM | Potency [10] 62.2 µM

c1ccc(Nc2ccc(Nc3ccccc3)cc2)cc1
active: Potency [3] 21.8 µM
inactive: Potency [1] | Potency [7] | Potency [2] | Potency [10]

CCC(C)c1cccc(C(C)CC)c1O (centres undefined)
active: Potency [6] 35.7 µM
inactive: Potency [1] | Potency [2] | Potency [3] | Potency [9] | Potency [10]

COP(=S)(OC)Oc1nc(Cl)c(Cl)cc1Cl
inactive: Potency [4] | Potency [5] | Potency [6] | Potency [7] | activity change, positive = activation [8] -11.3% | Potency [2] | Potency [3] | Potency [9] | Potency [10]

CN(C)C(=S)SSC(=S)N(C)C
active: Potency [1] 171 nM and 347 nM | Potency [6] 49.8 µM and 89.8 µM and 49.2 µM | Potency [2] 54.2 µM and 436 nM and 379 nM | Potency [3] 242 nM and 245 nM | Potency [10] 54.2 µM and 219 nM and 169 nM
inactive: Potency [9]

O=C1C2(Cl)C3(Cl)C4(Cl)C(Cl)(Cl)C5(Cl)C3(Cl)C1(Cl)C5(Cl)C24Cl (centres undefined)
inactive: Potency [9]
active: Potency [1] 21.5 µM | Potency [6] 49.6 µM and 96.5 µM | Potency [7] 26.9 µM and 58.5 µM | Potency [2] 42.9 µM and 46.9 µM | Potency [3] 19.2 µM and 41.8 µM | Potency [10] 54 µM and 46.9 µM

Oc1ccc([C@H]2CNCc3c2ccc(O)c3O)cc1O
inactive: Potency [1] | Potency [6] | Potency [7] | Potency [3] | Potency [10]

N#CC(C#N)=NNc1cccc(Cl)c1
active: Potency [1] 3.09 µM | Potency [7] 0.77 µM | Potency [2] 19.5 µM | Potency [3] 4.9 µM

CCOP(=O)(Sc1ccccc1)Sc1ccccc1
inactive: Potency [1] | Potency [5] | Potency [2] | Potency [3] | Potency [10]

COc1ccc2c3c1O[C@H]1[C@H](O)CC[C@H]4[C@@H](C2)N(C)CC[C@@]341
inactive: Potency [4] | Potency [5] | Potency [6] | Potency [2] | Potency [3] | Potency [9] | Potency [10]

ClC1=C(Cl)[C@]2(Cl)[C@H]3[C@H]([C@@H]4C=C[C@H]3C4)[C@@]1(Cl)C2(Cl)Cl
active: Potency [1] 43.6 µM | Potency [6] 89.8 µM | Potency [2] 54.9 µM
inactive: Potency [9] | Potency [10]

CNC(=O)O/N=C(\C)C(C)S(C)(=O)=O (centres undefined)
inactive: Potency [4] | Potency [5] | Potency [6] | Potency [7] | activity change, positive = activation [8] 7.13% [at 872 µM] | Potency [2] | Potency [3] | Potency [9] | Potency [10]

S=C=Nc1ccccc1
inactive: Potency [4] | Potency [5] | Potency [6] | Potency [2] | Potency [3] | Potency [9]

CC(=O)[O-].CC(=O)[O-].CC(=O)[O-].[Cr+3]
inactive: Potency [4] | Potency [5] | Potency [6] | Potency [2] | Potency [3] | Potency [9]

Cc1cc(C2CC2)nc(Nc2ccccc2)n1
active: Potency [3] 24.5 µM
inactive: Potency [1] | Potency [5] | Potency [7] | Potency [9]

C1=CCC=C1
inactive: Potency [1] | Potency [6] | Potency [9] | Potency [10]

S=C=NCCc1ccccc1
inactive: Potency [1] | Potency [6] | Potency [9]
active: Potency [3] 49.1 µM

O=[N+]([O-])c1cc(C(F)(F)F)c(Cl)c([N+](=O)[O-])c1Nc1ncc(C(F)(F)F)cc1Cl
active: Potency [1] 6.92 µM | Potency [6] 50.5 µM | Potency [2] 21.9 µM | Potency [3] 1.74 µM | Potency [10] 11 µM
inactive: Potency [9]

Oc1cccc(Cl)c1Cl
inactive: Potency [4] | Potency [5] | Potency [6] | activity change, positive = activation [8] -30.2% | Potency [2] | Potency [9]

COc1ccc2[nH]cc(CCN(C(C)C)C(C)C)c2c1
inactive: Potency [4] | Potency [5] | Potency [6] | Potency [2] | Potency [3] | Potency [9] | Potency [10]
